Experimental findings from PubChem BioAssay (EPA / NIEHS) are described below.

Assay [1] addresses Estrogen receptor (Homo sapiens) (UniProt P03372). In words: CCTE_Deisenroth_AIME_384WELL_LUC_Active: CCTE's 384-well Estrogen Receptor Transactivation Assay with AIME metabolic competence (ERTA luciferase; metabolism positive), Deisenroth Lab (AID 2284030; active = hit-call score of the fitted dose curve at least 0.9, where 1 is the maximum). In outline: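 In this metabolism-positive format, a 2-hour exposure to alginate-immobilized rat S9 precedes a 24 hour luciferase transactivation readout in VM7Luc4E2 cells. Dosing spans 10 concentrations from 0.002 to 200 uM.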

A short description of assay [2]: CCTE_Deisenroth_AIME_384WELL_CTox_Active: Cytotoxicity Assessment (CTOX) in CCTE's 384-well Estrogen Receptor Transactivation Assay with AIME metabolic competence (metabolism positive), Deisenroth Lab (AID 2284037; active = hit-call score of the fitted dose curve at least 0.9, where 1 is the maximum;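 note: chemicals first conditioned 2 h by alginate-bound induced rat liver S9 before cells; activity means signal loss indicating cell death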). In outline:
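Chemicals pre-incubated 2 hours with alginate-immobilised phenobarbital/beta-naphthoflavone-induced male Sprague Dawley rat liver S9, then conditioned medium applied 24 hour to VM7Luc4E2 cells. Viability by fluorogenic protease substrate; 10-point series 0.002 - 200 uM.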

The target of assay [3] is Estrogen receptor (Homo sapiens) (UniProt P03372). In words: CCTE_Deisenroth_AIME_384WELL_LUC_Inactive: CCTE's 384-well Estrogen Receptor Transactivation Assay without AIME metabolic competence (ERTA luciferase; metabolism negative), Deisenroth Lab (AID 2284038; active = hit-call score of the fitted dose curve at least 0.9, where 1 is the maximum;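 note: VM7Luc4E2 breast cells given medium preincubated 2 h with S9-free microspheres; hits raise estrogen receptor luciferase signal so potencies reflect agonists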). The method, boiled down:
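Metabolism-negative mode: AIME lids stamped in alginate-water, no hepatic S9. 2 h chemical incubation → medium onto VM7Luc4E2 ERTA, 24 h. Readout luciferase luminescence; gain-of-signal fit vs 17beta-estradiol. Conc. 0.002 - 200 uM.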

Assay [4] is described as follows: CCTE_Deisenroth_AIME_384WELL_CTox_Inactive: Cytotoxicity Assessment (CTOX) in CCTE's 384-well Estrogen Receptor Transactivation Assay without AIME metabolic competence (metabolism negative), Deisenroth Lab (AID 2284039; active = hit-call score of the fitted dose curve at least 0.9, where 1 is the maximum;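 note: cell viability via live-cell protease substrate cleaved to fluorescent probe; cells exposed 24 h to medium preincubated 2 h with alginate-water beads without S9; loss of fluorescence signal means loss of viability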). The method, boiled down: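 VM7Luc4E2 cells, metabolism-negative arm: test chemicals (0.002–200 uM, 10 points) pre-incubated 2 h with alginate-water microspheres, then medium transferred to cells for 24 h. Viability read as protease-substrate cleavage to fluorescent probe; loss-of-signal, bidirectional fitting.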

The target of assay [5] is Estrogen receptor (Homo sapiens) (UniProt P03372). In words: CCTE_Deisenroth_AIME_384WELL_LUC_Shift: CCTE's 384-well Estrogen Receptor Transactivation Assay with AIME metabolic competence data shift (ERTA luciferase; difference in metabolism positive and negative), Deisenroth Lab (AID 2284041).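 Note: shift is response with S9 minus without S9 so positive means metabolism raised ER signal.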 The method, boiled down:
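Chemicals (0.002–200 uM, 10 points) pre-incubated 2 h with alginate-encapsulated induced male Sprague Dawley rat liver S9 or S9-free, then medium applied 24 h to VM7Luc4E2 cells; luciferase. Endpoint is per-concentration difference, S9-positive minus negative.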

Assay [6] can be described thus: CCTE_Shafer_MEA_acute_burst_percentage_mean: CCTE's Neural Acute Assay for Percentage of Spikes in a Burst, Shafer Lab (AID 2284017).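 For AC50: curve fitted for loss of signal so potency reflects decreased burst percentage.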 In outline: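 Primary rat cortical neurons on 48-well MEA plates, treated on DIV 13 or 15 at 0.03-40 uM. Spikes detected at 8x rms noise at 37C; percent change from 40-min baseline to 40-min post-dose recording, fitted versus DMSO.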

Assay [7] can be described thus: CCTE_Shafer_MEA_acute_burst_percentage_std: CCTE's Neural Acute Assay for Standard Deviation of Burst Percentage, Shafer Lab (AID 2284018).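 Note: fitted in the negative direction so actives lower burst percentage SD.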 The method, boiled down:
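Rat primary cortical neurons on 48-well MEAs, DIV 13 or 15, 37 C. 40-min baseline then 40-min recording with compound (0.03-40 uM); well-level SD of per-electrode burst spike percentage, expressed as percent change from baseline.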

Assay [8] can be described thus: CCTE_Shafer_MEA_acute_per_network_burst_spike_number_mean: CCTE's Neural Acute Assay for Average Number of Spikes in a Network Burst, Shafer Lab (AID 2284019).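 For AC50: curve fitted for loss of signal so actives reduce spikes per network burst.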 In outline: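 Rat cortical cultures, DIV 13/15; spike threshold 8x rms noise, 300-5000 Hz band-pass, 12.5 kHz sampling; wells need >/= 10 active electrodes. Compound 0.03-40 uM, 40 min, 37 C; % change vs own baseline, DMSO negative control.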

A short description of assay [9]: CCTE_Shafer_MEA_acute_per_network_burst_spike_number_std: CCTE's Neural Acute Assay for Standard Deviation of Number of Spikes in a Network Burst, Shafer Lab (AID 2284020).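 Note: fitted for decrease in spike-number SD versus DMSO so actives lower it.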 In outline:
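Rat cortical cultures, DIV 13/15, 37 C; 20-min stabilisation, 40-min baseline, compound 0.03-40 uM, 40-min re-record. Spikes detected at 8x rms noise (300-5000 Hz band-pass). Readout: % change from baseline in per-burst spike-number SD.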

The nature of assay [10]: CCTE_Shafer_MEA_acute_per_network_burst_electrodes_number_mean: CCTE's Neural Acute Assay for Mean Number of Electrodes in a Network Burst, Shafer Lab (AID 2284021).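 Note: curves fitted for decreases only so hits reduce electrodes per burst.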 The method, boiled down:
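Cultures of rat cortex neurons were exposed on DIV 13 or 15 to compounds at 0.03-40 uM in at least three wells each. Activity over 40 min before and 40 min after exposure at 37 C gave the percent change in electrodes per network burst.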

Assay [11] is described as follows: CCTE_Shafer_MEA_acute_network_burst_percentage: CCTE's Neural Acute Assay for Percentage of Network Bursts, Shafer Lab (AID 2284022).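 Note: rat primary cortical neuron networks on multiwell MEA recorded 40 min; curves fitted for loss so actives lower network burst percentage.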 In outline:
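Cortical neurons from rat were grown over microelectrode arrays and used on day 13 or 15 in vitro. Wells with at least 10 active electrodes received test chemical at 0.03-40 uM. Activity during 40 min of exposure was compared with the preceding 40-min baseline.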

Assay [12] in a line: CCTE_Shafer_MEA_acute_cross_correlation_area: CCTE's Neural Acute Assay for Area of Cross Correlation, Shafer Lab (AID 2284024).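 Note: area under pooled inter-electrode spike cross-correlation near zero lag as percent change from own baseline; curves fitted for loss of cross-correlation area so actives lower synchrony.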 In outline: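 Acute exposure of mature rat cortical networks (day 13 or 15 post-plating) to 0.03-40 uM compound. Spontaneous spiking on MEA, 40 min pre- and post-dose at 37 C.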
Assay [13] in a line: CCTE_Shafer_MEA_acute_synchrony_index: CCTE's Neural Acute Assay for Synchrony, Shafer Lab (AID 2284027).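 Note: network synchrony index of spontaneous spiking in primary rat cortical neurons on MEAs; fitted for loss of signal so actives lower synchrony relative to DMSO.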 In outline: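 Acute exposure of rat primary cortical neurons (DIV 13 or 15) at 0.03-40 uM. Synchrony index, 40 min before vs after, as % change relative to DMSO control.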
Assay [14] is described as follows: CCTE_Shafer_MEA_dev_firing_rate_mean: CCTE's Neural Network Formation Assay for Mean Firing Rate, Shafer Lab (AID 2284031). In outline: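 Extracellular spike frequency, AUC over DIV 5–12 recordings, in rat cortical neuron MEA cultures dosed from plating; loss direction vs DMSO.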
The nature of assay [15]: CCTE_Shafer_MEA_dev_per_burst_spike_percent: CCTE's Neural Network Formation Assay for Percent of Spikes in a Burst, Shafer Lab (AID 2284032). In outline: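 Value is trapezoidal AUC over recordings on days 5, 7, 9 and 12 of the well-mean fraction of spikes falling in single-electrode bursts; rat cortical cultures exposed continuously from plating, treatment renewed DIV 5 and 9, fitted downward against DMSO.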

The nature of assay [16]: CCTE_Shafer_MEA_dev_active_electrodes_number: CCTE's Neural Network Formation Assay for Number of Active Electrodes, Shafer Lab (AID 2284040; active = hit-call score of the fitted dose curve at least 0.9, where 1 is the maximum). The method, boiled down: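 Developing rat cortical networks on MEAs, exposed DIV 0–12. Value is the AUC of active-electrode counts (≥5 spikes/min) from days 5, 7, 9, 12, relative to DMSO.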
Assay [17] in a line: CCTE_Shafer_MEA_dev_burst_rate: CCTE's Neural Network Formation Assay for Burst Rate, Shafer Lab (AID 2284042). The method, boiled down: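 Primary rat cortical neurons on PEI-coated 48-well MEA plates (laminin added with cells at plating) (16 electrodes/well), exposed from plating to day 12, dosing renewed at DIV 5 and 9. Burst rate averaged over active electrodes, recorded DIV 5, 7, 9, 12, summarized as AUC; loss versus DMSO.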

Assay [18] can be described thus: CCTE_Shafer_MEA_dev_bursting_electrodes_number: CCTE's Neural Network Formation Assay for Number of Bursting Electrodes, Shafer Lab (AID 2284043; active = hit-call score of the fitted dose curve at least 0.9, where 1 is the maximum). In outline:
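Rat cortical primary neurons, 48-well MEA, 16 electrodes/well; dosing DIV 0–12, re-dosed with full media change DIV 5, 9. Recordings DIV 5/7/9/12, AxIS adaptive spike detector; bursting electrode = ≥1 burst/2 min. AUC across days; loss of signal vs DMSO.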

One may read the AC50 as the concentration at which the activity in the assay is half-maximal.

Results filed as inconclusive are left out. Activity calls are given as the source filed them. Rule for the calls, unless noted: active = hit-call score of the fitted dose curve at least 0.9, where 1 is the maximum; inactive = score below 0.9.

Estrogen receptor (Homo sapiens), sequence (P03372 whole entry, looked up): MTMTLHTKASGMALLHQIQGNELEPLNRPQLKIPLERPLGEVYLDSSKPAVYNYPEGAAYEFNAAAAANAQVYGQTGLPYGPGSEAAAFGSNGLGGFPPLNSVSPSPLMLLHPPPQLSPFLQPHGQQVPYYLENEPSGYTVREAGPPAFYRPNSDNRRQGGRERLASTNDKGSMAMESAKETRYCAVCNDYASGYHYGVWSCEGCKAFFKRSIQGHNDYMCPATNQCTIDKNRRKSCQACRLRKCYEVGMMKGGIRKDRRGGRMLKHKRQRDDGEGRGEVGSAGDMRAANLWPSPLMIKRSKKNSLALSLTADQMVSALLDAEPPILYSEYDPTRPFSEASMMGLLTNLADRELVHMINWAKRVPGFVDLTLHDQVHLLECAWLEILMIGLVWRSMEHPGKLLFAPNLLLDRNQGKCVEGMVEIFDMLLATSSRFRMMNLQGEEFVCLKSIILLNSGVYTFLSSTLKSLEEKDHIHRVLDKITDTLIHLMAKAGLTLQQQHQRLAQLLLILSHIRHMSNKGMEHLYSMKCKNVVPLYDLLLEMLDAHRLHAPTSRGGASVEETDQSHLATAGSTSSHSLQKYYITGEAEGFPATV

For the compound `CCCCCCCCO`, the result in [1], in assay [2], in [3], in assay [4] and in assay [5] was inactive.

Turning to `O=C(O)c1cccc(Oc2ccccc2)c1`, the result in assay [1], in assay [2], in assay [3] and in assay [5] was inactive. Besides, in [4], the AC50 was 0.000708 µM (active).

As to `COc1cccc(-c2ccc(/C=C\CN3CCCCCC3)cc2Cl)c1`, the AC50 in assay [6] is 1.34 µM (active); in assay [8], 3.94 µM (active); in assay [12], 3.7 µM (active). Also, the call in [7], in assay [9], in [10], in assay [11], in assay [13] and in assay [1] was inactive. The compound was called inactive in assay [2], in assay [3], in [4] and in [5].

With `Cn1c(=O)cc(Oc2ccc(F)cc2F)c2cnc(NCC(C)(C)O)nc21`, the call in [1], in assay [2], in [3] and in assay [4] was inactive. Further, the AC50 in assay [5] is 79.3 µM (active).

Take `CC[C@H]1CC[C@H](NCc2cc3c(cc2OC)[C@H]2C[C@H]2C(=O)N3C)[C@H](c2ccccc2)N1`: in assay [6], the AC50 was 30.9 µM (active). For the same compound, the result in [7], in assay [8], in [9], in assay [10], in [11] and in assay [12] was inactive. Further, the compound was called inactive in [13].

Regarding `CC[C@H]1OC(=O)[C@H](C)[C@@H](O[C@H]2C[C@@](C)(OC)[C@@H](O)[C@H](C)O2)[C@H](C)[C@@H](O[C@@H]2O[C@H](C)C[C@H](N(C)C)[C@H]2O)[C@](C)(O)C[C@@H](C)C(=O)[C@H](C)[C@@H](O)[C@]1(C)O`, the call in assay [6], in assay [7], in assay [8], in [9], in assay [10] and in assay [11] was inactive. Besides, the outcome in assay [12], in assay [13], in assay [14], in assay [15], in assay [16] and in assay [17] was inactive. In addition, in assay [18], the outcome was inactive.

In the case of `Cn1cnc([N+](=O)[O-])c1Sc1ncnc2nc[nH]c12`, the compound was classed as inactive in assay [6], in assay [7], in [8], in assay [9], in [10] and in assay [11]. In addition, the compound was classed as inactive in assay [12] and in assay [13].

For `CCCCCCCCCCCCc1ccccc1`, the compound was classed as inactive in assay [6], in assay [7], in assay [8], in assay [9], in [10] and in assay [11]. The compound was called inactive in [12] and in assay [13].

In the case of `O=C(O)CCN(C1(C(=O)NO)CCCC1)S(=O)(=O)c1ccc(Oc2ccc(F)cc2)cc1`, the compound was classed as inactive in assay [6], in assay [7], in assay [8], in assay [9], in [10] and in assay [11]. Also, the compound was called inactive in assay [12] and in [13].
